Compound activity (PubChem BioAssay)
A selection: hits, their analogues and other compounds. The true share with any hit is near 4.6%.
USP7 block – inhibitors of human USP7 deubiquitinase. actives 0.3% (n = 47,000). Ubiquitin carboxyl-terminal hydrolase 7 (Homo sapiens), Q93009. inhibition, % at 20 µM. purified USP7, Ub-rhodamine cleavage fluorescence
USP8 inh – inhibitors of human USP8 deubiquitinase; Ubiquitin carboxyl-terminal hydrolase 8 (Homo sapiens), P40818; purified USP8, Ub-rhodamine cleavage fluorescence, 30 min; inhibition, % at 20 µM; actives 4.2% (n = 47,000); AID 1645853, 2021
UCHL1 block – inhibitors of human UCHL1 deubiquitinase; Ubiquitin carboxyl-terminal hydrolase isozyme L1 (Homo sapiens), P09936; purified UCHL1, Ub-rhodamine cleavage fluorescence; inhibition, % at 20 µM; actives 0.2% (n = 47,000); AID 1645859, 2021
Target sequence (P09936 whole entry, looked up): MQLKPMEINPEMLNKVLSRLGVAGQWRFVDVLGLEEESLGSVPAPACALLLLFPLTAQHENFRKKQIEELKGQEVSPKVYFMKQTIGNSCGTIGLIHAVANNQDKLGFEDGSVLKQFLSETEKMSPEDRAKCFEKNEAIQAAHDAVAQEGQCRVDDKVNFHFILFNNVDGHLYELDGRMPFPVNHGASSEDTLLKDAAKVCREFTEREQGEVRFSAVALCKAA
USP10 block – inhibitors of human USP10 deubiquitinase. Ubiquitin carboxyl-terminal hydrolase 10 (Homo sapiens), Q14694. inhibition, % at 20 µM. actives 1.1% (n = 47,000). purified USP10, Ub-rhodamine fluorescence, 60 min
Of the large screens only hits and unclear results are named; the others gave an inactive call. No stated cut-off is given here; in the data, active means inhibition above about 30%; inactive means the rest.

COc1ccc(-c2nc3n(n2)C(c2cccc(O)c2)C2=C(CCCC2=O)N3)cc1 (stereo not given)	none
O=C(Nc1ccccc1Cl)C1Cc2ccccc2CN1C(=O)c1ccccc1 (stereo not given)	USP8 inh 36.1
O=C(NCc1noc(C2CCCCC2)n1)c1coc(-c2ccccc2)n1	none
O=C(c1cscn1)N1CCC2(CC1)CC1(CO2)Nc2ccccc2-n2cccc21 (stereo not given)	USP8 inh 94.2
Cc1ccc(C)c(Cn2c(CCCNC(=O)c3ccco3)nc3ccccc32)c1	none
Cc1cccc(NC(=O)CCCc2nnc3c(=O)n(-c4cccc(F)c4)ccn23)c1	USP8 inh 61.2
O=C(NCc1cnn2ccccc12)Nc1ccc2c(c1)OCO2	none
CC1=CC(=O)C(C2=C(O)C(=O)C(C)=CC2=O)=C(O)C1=O	USP8 inh 32.0
CCCCC/C=C/C=C/C(=O)OC1C(O)CC(c2ccc3c(c2O)C(=O)c2c(O)cc4cc(C)cc(O)c4c2C3=O)OC1C (stereo not given)	USP8 inh 57.4
CCCCOc1ccccc1C(=O)Oc1ccc(-n2cnnn2)cc1	none
O=c1[nH]c2ccc(S(=O)(=O)Nc3ccc(O)c4ccccc34)cc2[nH]1	USP8 inh 95, UCHL1 block 37, USP10 block 49
COc1ccc(OC)c(NC(=O)C(C)N2c3cccc4cccc(c34)S2(=O)=O)c1 (stereo not given)	USP8 inh 40.9
CCOC(=O)c1ccc(NC(=O)Cn2c(=O)n(CC(=O)NCc3ccco3)c(=O)c3ccccc32)cc1	USP10 block 35.1
O=C(CSc1nnc2ccc(-c3ccccc3)nn12)Nc1ccc(F)cc1	none
O=[N+]([O-])c1ccccc1C(c1c[nH]c2ccccc12)c1c[nH]c2ccccc12	USP8 inh 82
O=C(CSc1nnc2c3ccccc3nc(-c3ccco3)n12)N1CCCc2ccccc21	USP8 inh 33.5, USP10 block 47.6
O=C(c1ccco1)C1C2C(=O)N(c3ccc(Br)cc3)C(=O)C2C2c3ccccc3C=CN12 (stereo not given)	USP8 inh 46.1
CC1=C(Cn2c3cccc(=O)c-3nc3ccccc32)CCC(C)(C)C1	USP7 block 34.8, USP8 inh 58.6, UCHL1 block 61.7, USP10 block 58.1
Cc1cccc(NC(=O)CSc2nnc(NC(=O)c3ccc4ccccc4c3)s2)c1	USP10 block 44.1
Cc1noc(C)c1CNc1ccc(Cl)cc1	USP8 inh 39.0
Cc1ccc(NC(=O)c2cnc3ccccc3n2)cc1Cl	USP8 inh 65.0
COc1cccc(CNC(=O)CCCc2nnc3c(=O)n(-c4cccc(F)c4)ccn23)c1	none
Cc1nn(-c2ccc(F)cc2)c(C)c1S(=O)(=O)Nc1ccc(C(N)=O)cc1	none
O=c1ccc(-c2noc(-c3ccc4cc[nH]c4c3)n2)c[nH]1	USP8 inh 51.0
Cc1ccc(NC(=O)Cn2c(=O)n(CCCCC(=O)NCc3ccco3)c(=O)c3ccccc32)cc1C	none
CC(=O)NCCc1ccc(O)cc1	none
COc1cc2c(cc1OC)CC(=O)N(Cc1c(F)cccc1Cl)C=C2	USP8 inh 37
c1ncc(Nc2nccc(C3CCCCN3)n2)cn1 (stereo not given)	none
c1ccc(CNc2nn3c(-c4ccncc4)cnc3s2)cc1	none
COc1cccc(CNC(=O)CSc2nc(-c3ccco3)nc3cc(=O)[nH]n23)c1	none
O=C(c1cc(-c2cnc(N3CCOCC3)nc2)cn1CC1CC1)N1CCOCC1	none
COc1cccc(NC(=O)Cn2c(C(F)(F)F)nc3ccccc32)c1	none
Cc1ccc(CNC(=O)c2cc3occc3c(Nc3ccccc3)n2)cc1	USP8 inh 57.3
Cc1cc(=O)oc2cc(NC(=O)c3ccc(-n4cnnn4)cc3)ccc12	USP8 inh 36.0
Cc1cc(C(=O)CSc2nc3ccccc3[nH]2)c(C)n1Cc1ccco1	USP8 inh 56.8
NC(=O)c1cccc(NC(=O)c2ccc(F)cc2F)c1	none
COc1ccc(CCNc2ncnc3c2[nH]c2ccc(OC)cc23)cc1	none
O=C(NCc1ccc(-c2nc3ncccc3o2)cc1)c1ccccc1	USP8 inh 32.2
CNC(=O)N1CCc2cc(C(=O)NC(C)C)c(NCC(C)C)nc2CC1	none
COC(=O)c1cccc2nc3c(C(C)O)cccc3nc12 (stereo not given)	none
COc1ccccc1NCC(=O)N1c2ccccc2NC(=O)C1(C)C	USP8 inh 34
Cc1ccc2c(=O)c(C(=O)N3CCC(C)CC3)cn(CC(=O)Nc3cccc(F)c3)c2n1	none
CCC1(CC)Oc2ccc(C(=O)CCN(C)C)cc2O1	USP8 inh 31.8
COc1cccc(CNc2ccc(-c3nc(-c4ccccc4)no3)nn2)c1	USP8 inh 75.9
CCS(=O)(=O)N1Cc2ccccc2CC1C(=O)Nc1nc2ccccc2s1 (stereo not given)	USP8 inh 32.3
CCn1c(SCC(=O)NC2CCCCC2)nc2ccccc21	none
CCOC(=O)c1noc2nc(C)nc(NCC3CCN(Cc4ccc(C)cc4)CC3)c12	none
COC(=O)c1ccc(NS(=O)(=O)c2c[nH]c3ccc([N+](=O)[O-])cc23)cc1	none
COc1ccc(CNC(=O)c2ccc(N3CCOCC3)c([N+](=O)[O-])c2)cc1	none
CCCCCCCc1cc(OC(=O)c2c(CCCCCCC)cc(O)cc2O[C@@H]2O[C@H](CO)[C@@H](O)[C@H](O)[C@H]2O)cc(O)c1C(=O)O	USP7 block 101, USP8 inh 99, UCHL1 block 88, USP10 block 101
COc1cc2c(oc(=O)c3cc(C)cc(OC)c32)c2c([C@@H]3OC(C)[C@@H](O)[C@@](C)(O)C3O)ccc(O)c12 (stereo not given in full)	USP8 inh 59
O=C(Nc1ccc(NC(=O)c2ccccc2O)cc1)Nc1ccc(OCc2ccccc2)cc1	USP8 inh 91.3, USP10 block 60.7
COCCN1C[C@@H](C)[C@@]2(COCCN(C(=O)c3ccoc3)C2)C1	none
Cc1ccc(C2c3c(-c4ccccc4O)n[nH]c3C(=O)N2Cc2ccco2)cc1 (stereo not given)	USP8 inh 57.7
O=C(NCc1cccnc1)[C@H]1CO[C@H]2CCN(Cc3ccco3)C[C@H]2C1	none
N#Cc1c(-c2cccnc2)c2c([nH]c1=O)-c1ccccc1CC2	none
C/C(Nc1ccc2oc(=O)ccc2c1)=C1/C(=O)CC2[C@H]1C2(C)C (stereo not given in full)	USP8 inh 41
CCOc1ccc(NC(=O)COC(=O)C2(c3ccc(F)cc3)CCCC2)cc1	none
COc1ccc(NS(=O)(=O)c2cccc(NC(=O)CCC(=O)c3ccc(Cl)cc3)c2)cc1	none
COc1cc(OC)c2c(c1)C(=O)C1=C(COC(C)(O)C1)C2=O (stereo not given)	USP8 inh 68.2
Cc1c(C)n(-c2ccc(Br)cn2)c2ncn(Cc3ccccc3)c(=N)c12	USP8 inh 43.8
